A selection: hits, their analogues and other compounds. The true share with any hit is near 4%.
Mtb FBA inh: Mtb FBA enzyme inhibitors, primary screen, biochemical, fluorescence, strain H37Rv. 360,000 compounds, 2.3% hits. purified M. tuberculosis FBA, fluorescence read-out. AID 588726, 2011. Fructose-bisphosphate aldolase (Mycobacterium tuberculosis (strain ATCC 25618 / H37Rv)), …. inhibition, % at 1 µM; in the data active means inhibition above about 27%;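 further: 0% = vehicle and 100% = reference inhibitor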
RecA splice inh: Mtb RecA intein splicing inhibitors, primary screen, biochemical, fluorescence, HTS; Protein RecA (Mycobacterium tuberculosis (strain ATCC 25618 / H37Rv)), P9WHJ3; cell-free RecA intein splicing; inhibition, % (concentration not given with the values); 290,000 compounds, 0.75% hits; AID 2221, 2009; in the data active means inhibition above about 30%;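 further: 0% = vehicle wells and 100% = reference inhibitor control wells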
GDH-TPI counter: GDH-TPI coupling enzyme inhibitors, primary screen, artefact control for M. tuberculosis FBA inhibitor project, biochemical, absorbance, full deck; 360,000 compounds, 1.2% hits; AID 588335, 2011; GDH-TPI coupled enzyme counterscreen, NADH absorbance; inhibition, % at 4.8 µM; in the data active means inhibition above about 30%;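 further: 0% = DMSO wells and 100% = wells lacking the enzyme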
UGM FP inh: M. tuberculosis UGM enzyme inhibitors, primary screen, biochemical, fluorescence polarization, single point. 320,000 compounds, 0.06% hits. purified UGM, fluorescence polarization probe displacement. inhibition, % at 10 µM. AID 504406, 2011. UDP-galactopyranose mutase (Mycobacterium tuberculosis (strain ATCC 25618 / H37Rv)), …; in the data active means inhibition above about 10%, passing the limit was not always enough
Mtb bLac sens: beta-lactam sensitization of Mtb H37Rv, H37Rv; M. tuberculosis H37Rv growth with meropenem, percent inhibition; inhibition, % at 25 µM; 330,000 compounds, 0.27% hits; AID 434955, 2010;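 further: growth measured after seven days incubation then overnight dye step; 0% = bacteria only wells and 100% = bacteria with antibiotic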
Rv3671c protease: Rv3671c serine protease inhibitors, primary screen, biochemical, fluorescence polarization, M. tuberculosis H37Rv. 320,000 compounds, 0.048% hits. inhibition, % at 5.96 µM. P9WHR9; in the data active means inhibition above about 38%;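 further: extracellular domain of Rv3671c used as enzyme; 0% = enzyme with DMSO and 100% = no enzyme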
GFP chromophore: counter-screen: blocks GFP chromophore formation, dose response, counter-screen, biochemical, fluorescence, homogeneous; shares compounds with RecA splice inh; 2,100 compounds, 83% hits; EC50, µM; cell-free GFP chromophore formation
* hit, by the source's call; ? = inconclusive; . = no result shown. Unless noted, how the calls were made is not given here.

SMILES | Mtb FBA inh | RecA splice inh | GDH-TPI counter | UGM FP inh | Mtb bLac sens | Rv3671c protease | GFP chromophore
Cc1ccc2[nH]c(CSc3ccccc3)cc(=O)c2c1 | 1.0 | -0.5 | 15.0 | -0.2 | 5.6 | 1.4 | .
Cn1c(=O)c([N+](=O)[O-])c(-n2ccnc2)c2ccccc21 | -0.5 | 65.7* | 6.4 | 1.2 | -4.7 | 3.8 | 18.6*
CCn1cc(CN2CCC(n3nccc3NC(=O)CCc3ccccc3)CC2)cn1 | -0.6 | 1.1 | 5.8 | -1.2 | -6.6 | -2.5 | .
COc1ccccc1C(=O)NCCC(=O)NCc1cccs1 | 0.6 | 0.0 | -7.6 | 1.0 | -4.8 | -4.1 | .
CCc1ccc(S(=O)(=O)/N=C2\C=C(NS(=O)(=O)c3ccccc3)C(=O)c3ccccc32)cc1 | -9.2 | 33.8* | 13.0 | . | . | . | 4.02*
Cc1noc2ncnc(Sc3ccc(Br)cc3)c12 | 5.2 | 36.5* | -3.2 | 0.0 | 100.0 | -9.6 | 31.5*
O=[N+]([O-])c1c(Nc2ccc(O)cc2)cc(Cl)c2nonc12 | -7.5 | 95.3* | 10.2 | 0.5 | 100.6 | 7.9 | 1.01*
COc1cc(C(=O)N2CCN(S(=O)(=O)c3ccc(C)cc3)CC2)ccc1OCC(=O)N1CCOCC1 | 0.2 | . | 3.5 | . | . | . | .
O=C(O)c1ccc(N2C(=O)/C(=C/c3ccc(-c4ccc([N+](=O)[O-])cc4)o3)C=C2c2ccccc2)cc1 | -3.5 | 32.2* | -5.2 | 1.2 | 97.9 | -19.0 | >38
COc1cccc(C(=O)Nc2ccc3c(C)cc(=O)oc3c2)c1 | 3.0 | -0.3 | 14.0 | -3.3 | 0.1 | . | .
CCN(CC)CCn1c(-c2ccccc2)nc(=S)c2c1CC(C)(C)OC2 | -2.4 | -0.2 | 25.9 | 0.0 | 7.3 | -10.6 | .
COc1ccc(F)cc1C1=CC(=O)C[C@H](c2ccc3c(c2)OCO3)C1 | 1.4 | . | -9.4 | -0.4 | -2.0 | -9.7 | .
O=c1cc(C(F)(F)F)c2cc3c4c(c2o1)CCCN4CCC3 | 12.9 | -74.9 | 0.7 | 0.8 | 3.0 | 27.1 | .
CCN1Cc2c(/C=C/c3ccccc3)nc3ccc(OC)cc3c2N(c2cccc(Cl)c2)C1 | 4.0 | 34.4* | 16.2 | 4.2 | 90.4 | -43.8 | 23.4*
CC1=NN(c2ccc(S(=O)(=O)O)cc2C)C(=O)C1 | -2.3 | 91.3* | -8.0 | -0.3 | 5.6 | -9.6 | 18.4*
CCN(CC)c1ccc(/C=C2\C(=O)N(c3nnc(C)c(=O)[nH]3)N=C2C)cc1 | -4.7 | 80.9* | 11.0 | 2.2 | -1.1 | -6.9 | 9.51*
O=c1c(O)c(-c2ccccc2)oc2cc(O)cc(O)c12 | 0.9 | . | 28.4 | . | -3.4 | -17.0 | .
O=C(O)CC1Sc2nnc(COc3ccc(Cl)cc3)n2N=C1c1ccccc1 (stereo unspecified) | -10.2 | -0.7 | -1.9 | -2.7 | -8.8 | 3.5 | .
CCC(CC)C(=O)Nc1ccncc1 | . | -1.6 | . | 2.7 | -10.8 | 1.4 | .
O=C(O)c1cccc(Nc2cc(Cl)c3nonc3c2[N+](=O)[O-])c1 | -17.8 | 88.3* | 1.6 | 1.9 | -2.6 | 1.6 | 4.77*
Cc1ccc(S(=O)(=O)N[C@@H](Cc2ccccc2)C(=O)N2CCC(C(=O)N[C@@H](CC(C)C)C(=O)O)CC2)cc1 | -3.6 | -2.4 | -11.0 | 1.7 | ? | 3.2 | .
CC(C)c1ccc(S(=O)(=O)/N=C2\C=C(NS(=O)(=O)c3ccccc3)C(=O)c3ccccc32)cc1 | -5.5 | 44.5* | 5.4 | 3.2 | 14.1 | -83.1 | 6.7*
Clc1ncnc2scc(C3COc4ccccc4O3)c12 (stereo unspecified) | 2.8 | 66.6* | -4.1 | -0.6 | -7.7 | -11.6 | 20.3*
Nc1c(S(=O)(=O)c2cccc(Cl)c2)c2nc3ccccc3nc2n1CCN1CCOCC1 | 8.2 | -8.9 | 13.5 | -1.0 | 3.2 | 1.9 | .
C/C(=N\NC(=O)c1ccncc1)c1cc2ccccc2oc1=O | -2.3 | 93.3* | 2.2 | 0.7 | 99.7 | 2.1 | 15*

Assay outcomes from PubChem BioAssay.
